Legend:
Test in all cases: log2 ratio of Biotin-Ahx-Ub-VS probe labelling (fragment/DMSO); higher = less target engagement (more negative = stronger competition), active = hit call of the paper (q ≤ 0.05, log2 ratio ≤ -1)
Conditions in all cases: compound concentration: 200 uM; treatment time: 3 h
[1] = biological target: USP34 (UniProt Q70CQ2)
Procedure, shortened: (§1)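 Labelling with Biotin-Ahx-Ub-VS (0.5 µM final, 1 h) followed a 3 h triplicate treatment of HEK293T lysate (495 µg per sample, Tris/CHAPS/IGEPAL buffer with protease inhibitors) with fragment at 200 µM or vehicle. Labelled DUBs were NeutrAvidin-enriched, digested with LysC and trypsin, and run by diaPASEF LC-MS/MS. The values, average log2 fragment/vehicle ratios by unpaired t-test, come from global-median-normalised Spectronaut label-free quantities. Proteins with ≥2 unique peptides were used.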

[2] = biological target: T1, USP36 (UniProt Q9P275)
T1 sequence (whole entry): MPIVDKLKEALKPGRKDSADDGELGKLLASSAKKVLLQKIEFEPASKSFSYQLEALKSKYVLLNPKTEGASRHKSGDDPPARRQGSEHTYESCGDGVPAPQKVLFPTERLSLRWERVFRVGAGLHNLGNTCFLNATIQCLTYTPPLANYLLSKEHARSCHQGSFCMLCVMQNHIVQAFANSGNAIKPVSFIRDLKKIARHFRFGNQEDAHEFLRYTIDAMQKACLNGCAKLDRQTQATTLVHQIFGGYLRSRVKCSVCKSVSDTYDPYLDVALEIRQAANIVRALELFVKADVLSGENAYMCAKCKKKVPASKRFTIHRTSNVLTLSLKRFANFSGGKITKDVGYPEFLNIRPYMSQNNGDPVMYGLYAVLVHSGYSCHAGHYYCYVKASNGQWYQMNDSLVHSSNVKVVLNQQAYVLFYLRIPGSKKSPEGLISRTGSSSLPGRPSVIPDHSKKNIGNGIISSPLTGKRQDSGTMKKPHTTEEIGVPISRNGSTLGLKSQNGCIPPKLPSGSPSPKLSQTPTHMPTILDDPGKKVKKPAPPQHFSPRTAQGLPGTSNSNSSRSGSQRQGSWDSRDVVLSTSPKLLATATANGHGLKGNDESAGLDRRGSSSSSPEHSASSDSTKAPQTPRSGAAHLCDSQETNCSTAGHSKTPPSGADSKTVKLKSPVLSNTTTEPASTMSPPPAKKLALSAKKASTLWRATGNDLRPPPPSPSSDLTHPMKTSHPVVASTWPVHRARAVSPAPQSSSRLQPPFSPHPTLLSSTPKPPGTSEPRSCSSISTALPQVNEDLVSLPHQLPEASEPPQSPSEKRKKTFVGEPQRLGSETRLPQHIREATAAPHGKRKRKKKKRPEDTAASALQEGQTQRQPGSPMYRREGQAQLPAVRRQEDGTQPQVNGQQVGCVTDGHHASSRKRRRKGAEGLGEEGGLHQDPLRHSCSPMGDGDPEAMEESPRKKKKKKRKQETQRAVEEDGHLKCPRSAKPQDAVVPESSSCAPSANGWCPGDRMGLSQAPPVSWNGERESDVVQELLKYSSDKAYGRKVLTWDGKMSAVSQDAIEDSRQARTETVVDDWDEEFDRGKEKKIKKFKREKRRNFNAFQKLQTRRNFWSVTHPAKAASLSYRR
Procedure, shortened: as §1

[3] = biological target: T2, USP38 (UniProt Q8NB14)
T2 sequence (whole entry): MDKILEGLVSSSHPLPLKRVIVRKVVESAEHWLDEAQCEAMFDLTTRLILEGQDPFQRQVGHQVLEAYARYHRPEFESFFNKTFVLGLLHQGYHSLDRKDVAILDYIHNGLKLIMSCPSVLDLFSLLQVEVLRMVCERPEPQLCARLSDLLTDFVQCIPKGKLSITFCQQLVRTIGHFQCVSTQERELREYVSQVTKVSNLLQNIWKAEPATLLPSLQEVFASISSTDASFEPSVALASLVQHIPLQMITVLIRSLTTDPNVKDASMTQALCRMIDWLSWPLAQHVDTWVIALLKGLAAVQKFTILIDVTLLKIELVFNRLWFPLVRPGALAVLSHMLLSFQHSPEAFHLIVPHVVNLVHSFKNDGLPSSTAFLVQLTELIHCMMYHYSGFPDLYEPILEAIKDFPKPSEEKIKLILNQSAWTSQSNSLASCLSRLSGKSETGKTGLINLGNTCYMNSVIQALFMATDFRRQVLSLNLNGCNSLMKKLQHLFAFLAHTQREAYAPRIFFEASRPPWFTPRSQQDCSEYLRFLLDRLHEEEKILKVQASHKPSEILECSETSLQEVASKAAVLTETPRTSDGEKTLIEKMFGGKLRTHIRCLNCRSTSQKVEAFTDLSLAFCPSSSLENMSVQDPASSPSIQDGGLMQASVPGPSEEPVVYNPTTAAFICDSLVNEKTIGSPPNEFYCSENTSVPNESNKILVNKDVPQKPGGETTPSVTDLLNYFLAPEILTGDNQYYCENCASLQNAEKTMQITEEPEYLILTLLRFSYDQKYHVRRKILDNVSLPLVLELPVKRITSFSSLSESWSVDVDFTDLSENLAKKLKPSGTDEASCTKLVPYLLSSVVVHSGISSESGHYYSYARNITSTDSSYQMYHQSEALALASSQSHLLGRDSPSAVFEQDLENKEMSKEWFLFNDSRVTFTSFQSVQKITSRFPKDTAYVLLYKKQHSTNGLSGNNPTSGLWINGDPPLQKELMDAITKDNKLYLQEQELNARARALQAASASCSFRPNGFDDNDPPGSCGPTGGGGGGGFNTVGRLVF
Procedure, shortened: as §1

[4] = biological target: T3, USP39 (UniProt Q53GS9)
T3 sequence (whole entry): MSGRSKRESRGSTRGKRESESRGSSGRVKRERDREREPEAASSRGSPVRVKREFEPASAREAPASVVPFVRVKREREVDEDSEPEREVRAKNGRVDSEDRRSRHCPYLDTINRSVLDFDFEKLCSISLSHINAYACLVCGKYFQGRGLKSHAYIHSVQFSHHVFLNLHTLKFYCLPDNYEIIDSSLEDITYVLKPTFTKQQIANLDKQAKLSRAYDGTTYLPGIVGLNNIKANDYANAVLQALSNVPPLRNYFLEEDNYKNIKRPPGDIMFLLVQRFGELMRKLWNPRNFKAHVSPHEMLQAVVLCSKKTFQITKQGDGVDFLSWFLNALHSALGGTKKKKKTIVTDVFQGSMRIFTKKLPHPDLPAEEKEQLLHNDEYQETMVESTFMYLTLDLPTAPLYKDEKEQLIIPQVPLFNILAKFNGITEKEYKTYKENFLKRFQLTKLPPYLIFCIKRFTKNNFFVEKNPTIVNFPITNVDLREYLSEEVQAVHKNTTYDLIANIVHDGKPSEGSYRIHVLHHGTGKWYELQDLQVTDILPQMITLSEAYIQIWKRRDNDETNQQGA
Procedure, shortened: as §1

[5] = biological target: T4, USP4 (UniProt Q13107)
T4 sequence (whole entry): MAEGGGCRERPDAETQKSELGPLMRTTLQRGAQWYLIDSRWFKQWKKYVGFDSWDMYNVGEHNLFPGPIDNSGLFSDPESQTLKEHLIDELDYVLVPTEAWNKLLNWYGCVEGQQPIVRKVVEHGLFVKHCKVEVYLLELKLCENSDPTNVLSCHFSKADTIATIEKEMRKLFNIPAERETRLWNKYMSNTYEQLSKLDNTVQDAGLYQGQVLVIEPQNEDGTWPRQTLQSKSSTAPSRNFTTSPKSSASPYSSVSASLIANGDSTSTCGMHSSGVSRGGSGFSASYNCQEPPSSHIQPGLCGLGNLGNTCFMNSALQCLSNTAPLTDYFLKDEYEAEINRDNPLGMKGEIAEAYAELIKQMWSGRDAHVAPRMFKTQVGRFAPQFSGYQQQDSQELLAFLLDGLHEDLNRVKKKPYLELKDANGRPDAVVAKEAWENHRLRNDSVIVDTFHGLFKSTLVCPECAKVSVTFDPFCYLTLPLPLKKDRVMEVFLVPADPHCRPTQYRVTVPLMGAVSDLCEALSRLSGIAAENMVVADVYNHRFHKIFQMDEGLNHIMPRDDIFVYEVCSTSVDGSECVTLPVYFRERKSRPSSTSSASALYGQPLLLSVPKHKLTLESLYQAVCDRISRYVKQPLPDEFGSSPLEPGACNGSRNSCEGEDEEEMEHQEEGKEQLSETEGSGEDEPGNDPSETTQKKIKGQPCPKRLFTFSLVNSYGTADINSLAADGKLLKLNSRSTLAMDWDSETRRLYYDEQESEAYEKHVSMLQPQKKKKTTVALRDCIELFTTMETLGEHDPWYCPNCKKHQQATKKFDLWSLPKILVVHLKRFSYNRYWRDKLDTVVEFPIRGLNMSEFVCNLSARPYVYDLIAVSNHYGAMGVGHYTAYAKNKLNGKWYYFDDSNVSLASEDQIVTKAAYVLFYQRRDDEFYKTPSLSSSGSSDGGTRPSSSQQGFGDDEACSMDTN
Procedure, shortened: as §1

Measured: log2 ratio of Biotin-Ahx-Ub-VS probe labelling

Sequence of USP34 (Q70CQ2 whole entry, the tested form may be a part): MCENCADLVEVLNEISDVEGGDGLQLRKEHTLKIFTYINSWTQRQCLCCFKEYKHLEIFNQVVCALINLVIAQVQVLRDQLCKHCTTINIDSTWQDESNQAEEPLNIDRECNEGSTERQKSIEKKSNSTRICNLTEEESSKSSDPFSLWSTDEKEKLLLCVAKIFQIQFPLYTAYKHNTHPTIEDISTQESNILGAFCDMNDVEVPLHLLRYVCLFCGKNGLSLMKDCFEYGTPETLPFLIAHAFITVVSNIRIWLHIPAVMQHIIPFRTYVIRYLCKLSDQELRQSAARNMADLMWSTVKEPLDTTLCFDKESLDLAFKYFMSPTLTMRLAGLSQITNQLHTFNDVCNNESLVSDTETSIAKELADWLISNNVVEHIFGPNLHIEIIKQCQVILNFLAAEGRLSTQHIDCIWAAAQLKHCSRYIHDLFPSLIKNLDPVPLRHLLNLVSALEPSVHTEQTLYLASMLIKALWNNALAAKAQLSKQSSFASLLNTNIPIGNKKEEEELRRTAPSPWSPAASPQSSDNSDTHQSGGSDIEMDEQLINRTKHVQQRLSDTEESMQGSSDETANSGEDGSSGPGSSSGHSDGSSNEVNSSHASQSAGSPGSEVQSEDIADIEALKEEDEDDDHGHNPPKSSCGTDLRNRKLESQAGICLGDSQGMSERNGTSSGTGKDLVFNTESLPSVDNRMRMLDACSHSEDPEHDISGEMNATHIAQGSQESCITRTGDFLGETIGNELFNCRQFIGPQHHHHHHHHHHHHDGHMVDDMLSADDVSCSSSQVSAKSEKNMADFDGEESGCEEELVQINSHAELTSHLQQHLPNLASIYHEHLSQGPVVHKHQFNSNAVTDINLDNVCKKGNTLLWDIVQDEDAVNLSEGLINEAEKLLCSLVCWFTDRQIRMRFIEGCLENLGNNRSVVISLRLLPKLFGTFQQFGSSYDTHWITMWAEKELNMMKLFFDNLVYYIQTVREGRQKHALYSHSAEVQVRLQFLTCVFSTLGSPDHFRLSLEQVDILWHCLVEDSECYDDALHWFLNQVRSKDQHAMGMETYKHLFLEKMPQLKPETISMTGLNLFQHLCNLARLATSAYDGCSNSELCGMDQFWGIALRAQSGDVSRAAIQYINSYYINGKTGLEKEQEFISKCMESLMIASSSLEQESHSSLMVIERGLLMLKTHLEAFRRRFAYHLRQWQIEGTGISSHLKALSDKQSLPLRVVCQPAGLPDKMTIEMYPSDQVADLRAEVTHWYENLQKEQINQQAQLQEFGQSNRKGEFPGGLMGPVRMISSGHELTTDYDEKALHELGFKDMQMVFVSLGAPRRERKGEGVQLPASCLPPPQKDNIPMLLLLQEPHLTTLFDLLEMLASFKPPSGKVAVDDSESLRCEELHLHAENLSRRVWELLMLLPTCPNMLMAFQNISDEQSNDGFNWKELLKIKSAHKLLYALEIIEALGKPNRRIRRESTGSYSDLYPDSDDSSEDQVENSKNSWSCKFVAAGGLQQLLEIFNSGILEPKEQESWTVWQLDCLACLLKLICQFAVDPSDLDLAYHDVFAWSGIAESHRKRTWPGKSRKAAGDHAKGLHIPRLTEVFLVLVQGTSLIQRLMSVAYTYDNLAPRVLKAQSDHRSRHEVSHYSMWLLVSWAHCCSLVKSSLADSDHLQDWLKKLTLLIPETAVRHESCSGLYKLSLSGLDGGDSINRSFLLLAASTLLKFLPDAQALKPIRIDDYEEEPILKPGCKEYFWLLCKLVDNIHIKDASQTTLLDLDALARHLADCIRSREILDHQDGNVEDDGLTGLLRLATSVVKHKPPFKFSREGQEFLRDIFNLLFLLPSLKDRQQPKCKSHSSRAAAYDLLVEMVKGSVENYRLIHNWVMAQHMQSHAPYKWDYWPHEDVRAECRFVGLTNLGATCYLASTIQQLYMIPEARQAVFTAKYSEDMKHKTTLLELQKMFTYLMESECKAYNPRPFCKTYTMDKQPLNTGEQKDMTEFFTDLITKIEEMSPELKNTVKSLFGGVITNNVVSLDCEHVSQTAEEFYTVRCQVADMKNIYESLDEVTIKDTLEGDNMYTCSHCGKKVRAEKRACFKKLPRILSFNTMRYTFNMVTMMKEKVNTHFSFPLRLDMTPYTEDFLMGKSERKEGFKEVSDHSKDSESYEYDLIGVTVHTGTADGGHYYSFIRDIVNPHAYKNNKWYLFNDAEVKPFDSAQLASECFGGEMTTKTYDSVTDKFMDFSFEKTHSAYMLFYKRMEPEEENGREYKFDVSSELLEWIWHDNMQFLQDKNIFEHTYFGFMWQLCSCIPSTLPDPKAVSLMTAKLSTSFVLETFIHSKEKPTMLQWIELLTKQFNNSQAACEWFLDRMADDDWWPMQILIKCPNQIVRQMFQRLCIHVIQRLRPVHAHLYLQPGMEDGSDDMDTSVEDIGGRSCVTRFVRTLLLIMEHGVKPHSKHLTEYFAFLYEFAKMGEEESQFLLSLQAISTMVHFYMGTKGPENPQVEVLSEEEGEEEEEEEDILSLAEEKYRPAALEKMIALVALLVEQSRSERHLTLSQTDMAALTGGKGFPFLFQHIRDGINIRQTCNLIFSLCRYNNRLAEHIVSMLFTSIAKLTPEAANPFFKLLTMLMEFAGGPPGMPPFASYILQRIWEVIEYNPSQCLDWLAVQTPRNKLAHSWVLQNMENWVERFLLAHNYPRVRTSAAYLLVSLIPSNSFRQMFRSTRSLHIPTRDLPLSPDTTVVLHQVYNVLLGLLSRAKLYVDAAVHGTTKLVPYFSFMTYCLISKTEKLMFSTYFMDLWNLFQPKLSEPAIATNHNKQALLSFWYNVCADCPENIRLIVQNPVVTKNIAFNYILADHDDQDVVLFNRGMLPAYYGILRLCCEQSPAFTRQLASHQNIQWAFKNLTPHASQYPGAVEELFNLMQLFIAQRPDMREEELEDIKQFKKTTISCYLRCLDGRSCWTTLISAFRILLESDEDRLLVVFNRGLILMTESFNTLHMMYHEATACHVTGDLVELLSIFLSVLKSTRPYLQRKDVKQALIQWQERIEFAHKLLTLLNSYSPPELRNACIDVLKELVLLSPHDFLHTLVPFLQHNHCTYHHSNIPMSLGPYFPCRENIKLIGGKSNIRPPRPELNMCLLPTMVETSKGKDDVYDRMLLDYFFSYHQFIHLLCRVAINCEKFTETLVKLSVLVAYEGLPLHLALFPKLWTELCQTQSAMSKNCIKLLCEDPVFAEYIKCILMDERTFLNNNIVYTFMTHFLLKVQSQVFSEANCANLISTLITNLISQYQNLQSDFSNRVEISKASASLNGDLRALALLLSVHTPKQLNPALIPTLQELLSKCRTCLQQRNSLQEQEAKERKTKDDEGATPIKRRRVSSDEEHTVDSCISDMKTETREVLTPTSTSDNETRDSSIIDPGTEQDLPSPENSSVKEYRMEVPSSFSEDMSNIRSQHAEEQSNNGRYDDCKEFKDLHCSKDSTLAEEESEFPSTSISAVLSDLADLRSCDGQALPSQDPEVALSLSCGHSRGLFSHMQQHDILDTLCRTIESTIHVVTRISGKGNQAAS

C#Cc1cccc(NC(=O)CCl)c1
inactive: [1] -0.135 | [2] -0.00355 | [3] -0.119 | [4] 0.046 | [5] 0.0482
